Records with an inconclusive call do not appear. Activity calls are given as the source filed them. Calls come from the whole dose curve; as a rule, active = well fitted curve in the direction sought with a large enough effect; inconclusive = small, poorly fitted or top-dose-only effect, or another doubt; inactive = no such curve, though single readings can be large; an effect the other way counts as inactive or inconclusive.
What was measured:
[1] = Quantitative High-Throughput drug screen in 47 multiple myeloma cell lines against the NCATS MIPE library collection: JIM3_ECACC cell viability assay (AID 1918963; note: nearly all actives have a fitted effect of over 35% in size)
In short: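 Primary qHTS used for cherry-picking: cells at 500/well, library compounds for 48 h (37C, 5% CO2), luminescent ATP assay.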

[2] = Quantitative High-Throughput drug screen in 47 multiple myeloma cell lines against the NCATS MIPE library collection: JIM1_ECACC cell viability assay (AID 1918964)
In short: (§1)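 Luminescent ATP measurement with CellTiter-Glo gives viability, scaled between DMSO-only wells (100%) and media-only wells (0%). Cells, 500 per well, faced library compounds for 48 hours at 37C.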

[3] = Quantitative High-Throughput drug screen in 47 multiple myeloma cell lines against the NCATS MIPE library collection: INA6_PLB cell viability assay (AID 1918965; note: nearly all actives have a fitted effect of over 55% in size)
In short: (§2)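 We plated 500 myeloma cells per well, pinned in MIPE 4.0 compounds, and incubated for 48 hours at 37C. ATP was then quantified with CellTiter-Glo, with DMSO and media-only wells defining 100% and 0%.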

[4] = Quantitative High-Throughput drug screen in 47 multiple myeloma cell lines against the NCATS MIPE library collection: JJN3_DSMZ cell viability assay (AID 1918966; note: nearly all actives have a fitted effect of over 50% in size)
In short: as §1

[5] = Quantitative High-Throughput drug screen in 47 multiple myeloma cell lines against the NCATS MIPE library collection: H1112_PLB cell viability assay (AID 1918967; note: nearly all actives have a fitted effect of over 30% in size)
In short: as §1

[6] = Quantitative High-Throughput drug screen in 47 multiple myeloma cell lines against the NCATS MIPE library collection: Karpas25_ECACC cell viability assay (AID 1918968; note: nearly all actives have a fitted effect of over 35% in size)
In short: as §1

[7] = Quantitative High-Throughput drug screen in 47 multiple myeloma cell lines against the NCATS MIPE library collection: KMS27_JCRB cell viability assay (AID 1918970); note: nearly all actives have a fitted effect of over 30% in size
In short: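 Each line is seeded at 500 cells per well and treated with library compounds for 48 hours under 37 °C, 5% CO2. CellTiter-Glo is then added for 5 min at room temperature before median relative luminescence is recorded.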

[8] = Quantitative High-Throughput drug screen in 47 multiple myeloma cell lines against the NCATS MIPE library collection: KMS12BM_JCRB cell viability assay (AID 1918971); note: nearly all actives have a fitted effect of over 35% in size
In short: (§3)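 qHTS of the MIPE 4.0 collection: 500 myeloma cells/well, 48 h drug exposure at 37C in 5% CO2, then CellTiter-Glo for 5 min at room temperature before luminescence reading.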

[9] = Quantitative High-Throughput drug screen in 47 multiple myeloma cell lines against the NCATS MIPE library collection: KMS20_JCRB cell viability assay (AID 1918973); note: nearly all actives have a fitted effect of over 45% in size
In short: as §1

[10] = Quantitative High-Throughput drug screen in 47 multiple myeloma cell lines against the NCATS MIPE library collection: KMS21BM_JCRB cell viability assay (AID 1918974); details: ATP luminescence, 48 h; viability: at 45.8 µM (top of the series) unless noted
In short: as §1

[11] = Quantitative High-Throughput drug screen in 47 multiple myeloma cell lines against the NCATS MIPE library collection: KMS26_JCRB cell viability assay (AID 1918975); note: nearly all actives have a fitted effect of over 45% in size
In short: as §3

[12] = Quantitative High-Throughput drug screen in 47 multiple myeloma cell lines against the NCATS MIPE library collection: MMM1_PLB cell viability assay (AID 1918976); note: nearly all actives have a fitted effect of over 35% in size
In short: (§4)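 Plated at 500 cells per well, myeloma lines received MIPE 4.0 compounds by pin tool. Following 48 h culture at 37 °C, CellTiter-Glo luminescence gave viability relative to DMSO and media-only controls.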

[13] = Quantitative High-Throughput drug screen in 47 multiple myeloma cell lines against the NCATS MIPE library collection: MOLP8_DSMZ cell viability assay (AID 1918977); note: nearly all actives have a fitted effect of over 45% in size
In short: as §4

[14] = Quantitative High-Throughput drug screen in 47 multiple myeloma cell lines against the NCATS MIPE library collection: NCIH929_DSMZ cell viability assay (AID 1918978); note: nearly all actives have a fitted effect of over 35% in size
In short: as §4

[15] = Quantitative High-Throughput drug screen in 47 multiple myeloma cell lines against the NCATS MIPE library collection: MM1S_ATCC cell viability assay (AID 1918980); note: nearly all actives have a fitted effect of over 45% in size
In short: as §4

[16] = Quantitative High-Throughput drug screen in 47 multiple myeloma cell lines against the NCATS MIPE library collection: MM1R_ATCC cell viability assay (AID 1918981); note: nearly all actives have a fitted effect of over 35% in size
In short: as §4

[17] = Quantitative High-Throughput drug screen in 47 multiple myeloma cell lines against the NCATS MIPE library collection: LP1_DSMZ cell viability assay (AID 1918982); note: nearly all actives have a fitted effect of over 35% in size
In short: as §4

[18] = Quantitative High-Throughput drug screen in 47 multiple myeloma cell lines against the NCATS MIPE library collection: KMS28PE_JCRB cell viability assay (AID 1918983); note: nearly all actives have a fitted effect of over 35% in size
In short: as §4

[19] = Quantitative High-Throughput drug screen in 47 multiple myeloma cell lines against the NCATS MIPE library collection: KMS12PE_JCRB cell viability assay (AID 1918972); note: nearly all actives have a fitted effect of over 30% in size
In short: as §2

[20] = Quantitative High-Throughput drug screen in 47 multiple myeloma cell lines against the NCATS MIPE library collection: OCIMY1_PLB cell viability assay (AID 1918979); note: nearly all actives have a fitted effect of over 35% in size
In short: as §4
Potency is the fitted concentration of half-maximal effect.

For `COc1cc2c(cc1-c1c(C)noc1C)ncc1[nH]c(=O)n([C@H](C)c3ccccn3)c12`, the Potency [1] was 18700 nM (active), the Potency [2] was 5900 nM (active) and the Potency [3] was 264 nM (active). The Potency [4] was 6620 nM (active), the Potency [5] was 20900 nM (active) and the Potency [6] was 4690 nM (active). For the same molecule, the Potency [7] was 3720 nM (active), the Potency [8] was 833 nM (active) and the Potency [9] was 8330 nM (active). The Potency [10] was 743 nM (active), the Potency [11] was 26.4 nM (active) and the Potency [12] was 7430 nM (active). The Potency [13] was 296 nM (active), the Potency [14] was 3320 nM (active) and the Potency [15] was 2640 nM (active). For the same molecule, the Potency [16] was 3320 nM (active), the Potency [17] was 372 nM (active) and the Potency [18] was 662 nM (active).
In the case of `COc1cccc2c(NCc3ccccc3)nc(-n3c(N)nc4ccccc43)nc12`, the Potency [1] is reported as 2960 nM (active), the Potency [2] is reported as 1870 nM (active) and the Potency [3] is reported as 3720 nM (active). The Potency [4] was 6620 nM (active), the Potency [5] was 7430 nM (active) and the Potency [6] was 2640 nM (active). The Potency [7] was 1050 nM (active), the Potency [8] was 9350 nM (active) and the Potency [19] was 2350 nM (active). For the same molecule, the Potency [9] was 2960 nM (active), the Potency [12] was 5900 nM (active) and the Potency [13] was 3320 nM (active). The Potency [14] was 3320 nM (active), the Potency [20] was 7430 nM (active) and the Potency [15] was 5260 nM (active). The Potency [16] was 5900 nM (active), the Potency [17] was 9350 nM (active) and the Potency [18] was 8330 nM (active).
In the case of `COc1cc(C)c(Sc2cnc(NC(=O)c3ccc(CNC(C)C(C)C)cc3)s2)cc1C(=O)N1CCN(C(C)=O)CC1` (stereo unspecified), the Potency [1] is reported as 4180 nM (active), the Potency [2] is reported as “inactive” and the Potency [3] is reported as 18700 nM (active). The Potency [4] was 16600 nM (active), the Potency [5] was 14800 nM (active) and the Potency [6] was 4690 nM (active). For the same molecule, the Potency [7] was “inactive”, the Potency [8] was 14800 nM (active) and the Potency [19] was “inactive”. The Potency [11] was 14800 nM (active), the Potency [12] was 4690 nM (active) and the Potency [14] was 2960 nM (active). The Potency [15] was 16600 nM (active) and the Potency [16] was 14800 nM (active).
For `COc1cc2c(Oc3ccc(-c4cnc(Nc5ccc(F)cc5)n(C)c4=O)cc3F)ccnc2cc1OCCCN1CCOCC1`, the Potency [1] was 5900 nM (active), the Potency [2] was 1180 nM (active) and the Potency [3] was 14800 nM (active). For the same molecule, the Potency [4] was 11800 nM (active), the Potency [5] was 14800 nM (active) and the Potency [6] was 1870 nM (active). The Potency [7] was 1180 nM (active), the Potency [8] was 20900 nM (active) and the Potency [19] was 1870 nM (active). The Potency [9] was 2960 nM (active), the Potency [12] was 4690 nM (active) and the Potency [13] was 18700 nM (active). For the same molecule, the Potency [14] was 2640 nM (active), the Potency [15] was 9350 nM (active) and the Potency [16] was 3720 nM (active). The Potency [17] was 11800 nM (active) and the Potency [18] was 11800 nM (active).
With `COc1cc2ncn(-c3cc(OCc4ccccc4C(F)(F)F)c(C(N)=O)s3)c2cc1OC` the Potency [1] was 469 nM (active), the Potency [2] was 296 nM (active) and the Potency [3] was 1180 nM (active). The Potency [4] was 16600 nM (active), the Potency [5] was 7430 nM (active) and the Potency [6] was 13200 nM (active). For the same molecule, the Potency [7] was 132 nM (active), the Potency [8] was 833 nM (active) and the Potency [10] was 1320 nM (active). The Potency [11] was 18700 nM (active), the Potency [12] was 20900 nM (active) and the Potency [14] was 7430 nM (active). For the same molecule, the Potency [15] was 3320 nM (active), the Potency [16] was 18700 nM (active) and the Potency [17] was 935 nM (active). For the same molecule, the Potency [18] was 16600 nM (active).
In the case of `O=c1[nH]nc(Sc2ncc([N+](=O)[O-])s2)n1-c1ccc2c(c1)OCCO2`, the Potency [1] is reported as 2640 nM (active), the Potency [2] is reported as 5900 nM (active) and the Potency [3] is reported as 1180 nM (active). The Potency [4] was 2090 nM (active), the Potency [5] was 2640 nM (active) and the Potency [6] was 1320 nM (active). For the same molecule, the Potency [7] was 6620 nM (active), the Potency [8] was 4690 nM (active) and the Potency [19] was 7430 nM (active). For the same molecule, the Potency [9] was 2090 nM (active), the Potency [12] was 2960 nM (active) and the Potency [13] was 1480 nM (active). The Potency [14] was 833 nM (active), the Potency [15] was 2350 nM (active) and the Potency [16] was 1320 nM (active). The Potency [17] was 6620 nM (active) and the Potency [18] was 3320 nM (active).
For `Cc1ccc(NC(=O)C2(c3ccc4c(c3)OC(F)(F)O4)CC2)nc1-c1cccc(C(=O)O)c1`, the Potency [1] was 118 nM (active), the Potency [2] was 41.8 nM (active) and the Potency [3] was 29.6 nM (active). For the same molecule, the Potency [4] was 148 nM (active), the Potency [5] was 118 nM (active) and the Potency [6] was 33.2 nM (active). For the same molecule, the Potency [7] was 46.9 nM (active), the Potency [8] was 29.6 nM (active) and the Potency [9] was 83.3 nM (active). The Potency [10] was 46.9 nM (active), the Potency [12] was 52.6 nM (active) and the Potency [13] was 20.9 nM (active). The Potency [14] was 235 nM (active), the Potency [20] was 187 nM (active) and the Potency [15] was 52.6 nM (active). For the same molecule, the Potency [16] was 59 nM (active), the Potency [17] was 66.2 nM (active) and the Potency [18] was 41.8 nM (active).
In the case of `CNC(=O)c1ccc(N2C(=S)N(c3cnc(C#N)c(C(F)(F)F)c3)C(=O)C23CCC3)cc1F`, the Potency [1] is reported as 2960 nM (active), the Potency [2] is reported as 1870 nM (active) and the Potency [3] is reported as 2090 nM (active). For the same molecule, the Potency [4] was 3320 nM (active), the Potency [5] was 833 nM (active) and the Potency [6] was 743 nM (active). For the same molecule, the Potency [7] was 4690 nM (active), the Potency [8] was 13200 nM (active) and the Potency [19] was 2960 nM (active). For the same molecule, the Potency [9] was 2350 nM (active), the Potency [11] was 1480 nM (active) and the Potency [14] was 332 nM (active). For the same molecule, the Potency [15] was 132 nM (active), the Potency [16] was 1050 nM (active) and the Potency [18] was 26400 nM (active).
In the case of `O=C(Nc1cn[nH]c1-c1nc2ccc(CN3CCOCC3)cc2[nH]1)NC1CC1`, the Potency [1] is reported as 1180 nM (active), the Potency [2] is reported as 2090 nM (active) and the Potency [3] is reported as 148 nM (active). The Potency [4] was 1870 nM (active), the Potency [5] was 3320 nM (active) and the Potency [6] was 1870 nM (active). For the same molecule, the Potency [7] was 3320 nM (active), the Potency [8] was 5900 nM (active) and the Potency [9] was 2960 nM (active). The Potency [11] was 4690 nM (active), the Potency [12] was 5900 nM (active) and the Potency [13] was 2640 nM (active). The Potency [14] was 1180 nM (active), the Potency [20] was 10500 nM (active) and the Potency [15] was 1870 nM (active). The Potency [16] was 2960 nM (active), the Potency [17] was 4690 nM (active) and the Potency [18] was 7430 nM (active).

Source: PubChem BioAssay (NCATS)
